Assay results taken from the supplement of paper PMC9262897, “Low-cost anti-mycobacterial drug discovery using engineered E. coli” (Nature Communications, 2022).
Counter-ions that a name gives are not always drawn. ± gives the standard deviation of the averaged measurements.

Tests used:
Assay in all cases: growth (OD600 after 10 h); higher = more growth (less inhibition)
[1] = system: E. coli TESEC Alr+ wild-type control; details: compound 0.1 mM; raw OD600 reference: median of DMSO wells 0.241, cell-free background 0.041
Description: (§1)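 TESEC Mtb Alr E. coli, or the Alr+ wild-type control, in 384-well plates with Prestwick library compounds at 0.1 mM and 1% DMSO, across arabinose induction levels of 1E3 to 1E7 nM. Growth is read as OD600 after 10 h at 37 °C in triplicate biological replicates.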

E. coli TESEC Mtb Alr [2] = details: compound 0.1 mM
Description: as §1

E. coli TESEC Mtb Asd = details: compound 0.1 mM
Description: (§2)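 TESEC E. coli strains in which the native enzyme is deleted and replaced by arabinose-inducible Mtb Asd, DapB, CysH or TrpD, each grown in its selective medium. Strains were screened against the Prestwick library at 0.1 mM and 1% DMSO in 384-well format at low and high arabinose induction. Growth is read as OD600 after 10 h in triplicate.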

E. coli TESEC Mtb DapB = details: compound 0.1 mM
Description: as §2

E. coli TESEC Mtb Alr [3] = details: compound 0.1 mM; remark: listed apart in the source
Description: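 TESEC Mtb Alr E. coli (ΔaraC ΔtolC ΔentC Δalr ΔdadX, arabinose-inducible Mtb Alr) or the Alr+ wild-type control strain, grown in defined M9-fructose medium without D-alanine in 96-well plates with Prestwick library compounds at 0.1 mM and 1% DMSO. Low Alr induction is 0.1 µM arabinose and high induction is 10 mM arabinose.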

[4] = arabinose 1000 nM, raw OD600 reference: median of DMSO wells 0.294, cell-free background 0.041
[5] = arabinose 10000 nM, raw OD600 reference: median of DMSO wells 0.264, cell-free background 0.041
[6] = arabinose 100000 nM, raw OD600 reference: median of DMSO wells 0.201, cell-free background 0.041
[7] = arabinose 1000000 nM, raw OD600 reference: median of DMSO wells 0.193, cell-free background 0.041
[8] = arabinose 10000000 nM, raw OD600 reference: median of DMSO wells 0.146, cell-free background 0.041
[9] = arabinose induction (level): High, raw OD600 reference: median of DMSO wells 0.331, cell-free background 0.041
[10] = arabinose induction (level): Low, raw OD600 reference: median of DMSO wells 0.417, cell-free background 0.041
[11] = arabinose induction (level): High, raw OD600 reference: median of DMSO wells […], cell-free background 0.041
[12] = arabinose induction (level): Low, raw OD600 reference: median of DMSO wells 0.227, cell-free background 0.041
[13] = arabinose 100 nM, raw OD600 reference: median of DMSO wells 0.413, cell-free background 0.052
[14] = arabinose 10000000 nM, raw OD600 reference: median of DMSO wells […], cell-free background 0.052

## C[C@]12C[C@H]3S[C@H]3C[C@@H]1CC[C@@H]1[C@@H]2CC[C@]2(C)[C@@H](O)CC[C@@H]12 [Epitiostanol]
[1]
  growth: 0.248 ± 0.0036
E. coli TESEC Mtb Alr [2]; [4]
  growth: 0.291 ± 0.012
E. coli TESEC Mtb Alr [2]; [5]
  growth: 0.281 ± 0.0097
E. coli TESEC Mtb Alr [2]; [6]
  growth: 0.144 ± 0.011
E. coli TESEC Mtb Alr [2]; [7]
  growth: 0.15 ± 0.013
E. coli TESEC Mtb Alr [2]; [8]
  growth: 0.136 ± 0.0072
E. coli TESEC Mtb Asd; [9]
  growth: 0.162 ± 0.018
E. coli TESEC Mtb Asd; [10]
  growth: 0.337 ± 0.098
E. coli TESEC Mtb DapB; [11]
  growth: 0.203 ± 0.01
E. coli TESEC Mtb DapB; [12]
  growth: 0.21 ± 0.029
E. coli TESEC Mtb Alr [3]; [13]
  growth: 0.413 ± 0.014
E. coli TESEC Mtb Alr [3]; [14]
  growth: 0.265 ± 0.015

## O=[N+]([O-])O[C@H]1CO[C@H]2[C@@H]1OC[C@H]2O[N+](=O)[O-] [Isosorbide dinitrate]
[1]
  growth: 0.243 ± 0.013
E. coli TESEC Mtb Alr [2]; [4]
  growth: 0.32 ± 0.014
E. coli TESEC Mtb Alr [2]; [5]
  growth: 0.263 ± 0.0089
E. coli TESEC Mtb Alr [2]; [6]
  growth: 0.217 ± 0.025
E. coli TESEC Mtb Alr [2]; [7]
  growth: 0.185 ± 0.0031
E. coli TESEC Mtb Alr [2]; [8]
  growth: 0.159 ± 0.0026
E. coli TESEC Mtb Asd; [9]
  growth: 0.476 ± 0.013
E. coli TESEC Mtb Asd; [10]
  growth: 0.419 ± 0.07
E. coli TESEC Mtb DapB; [11]
  growth: 0.213 ± 0.012
E. coli TESEC Mtb DapB; [12]
  growth: 0.27 ± 0.03
E. coli TESEC Mtb Alr [3]; [13]
  growth: 0.4084 ± 0.0022
E. coli TESEC Mtb Alr [3]; [14]
  growth: 0.343 ± 0.014

## CC(NC(C)(C)C)C(=O)c1cccc(Cl)c1 (stereo not drawn) [Bupropion hydrochloride]
[1]
  growth: 0.226 ± 0.0027
E. coli TESEC Mtb Alr [2]; [4]
  growth: 0.283 ± 0.018
E. coli TESEC Mtb Alr [2]; [5]
  growth: 0.257 ± 0.0069
E. coli TESEC Mtb Alr [2]; [6]
  growth: 0.229 ± 0.023
E. coli TESEC Mtb Alr [2]; [7]
  growth: 0.171 ± 0.0039
E. coli TESEC Mtb Alr [2]; [8]
  growth: 0.136 ± 0.0076
E. coli TESEC Mtb Asd; [9]
  growth: 0.356 ± 0.055
E. coli TESEC Mtb Asd; [10]
  growth: 0.41 ± 0.03
E. coli TESEC Mtb DapB; [11]
  growth: 0.202 ± 0.0039
E. coli TESEC Mtb DapB; [12]
  growth: 0.261 ± 0.086
E. coli TESEC Mtb Alr [3]; [13]
  growth: 0.404 ± 0.012
E. coli TESEC Mtb Alr [3]; [14]
  growth: 0.365 ± 0.0095

## C#CCN(C)[C@H](C)Cc1ccccc1 [Selegiline hydrochloride]
[1]
  growth: 0.251 ± 0.0044
E. coli TESEC Mtb Alr [2]; [4]
  growth: 0.305 ± 0.015
E. coli TESEC Mtb Alr [2]; [5]
  growth: 0.283 ± 0.0084
E. coli TESEC Mtb Alr [2]; [6]
  growth: 0.233 ± 0.026
E. coli TESEC Mtb Alr [2]; [7]
  growth: 0.185 ± 0.0036
E. coli TESEC Mtb Alr [2]; [8]
  growth: 0.17 ± 0.004
E. coli TESEC Mtb Asd; [9]
  growth: 0.291 ± 0.064
E. coli TESEC Mtb Asd; [10]
  growth: 0.391 ± 0.016
E. coli TESEC Mtb DapB; [11]
  growth: 0.222 ± 0.018
E. coli TESEC Mtb DapB; [12]
  growth: 0.219 ± 0.0087
E. coli TESEC Mtb Alr [3]; [13]
  growth: 0.405 ± 0.017
E. coli TESEC Mtb Alr [3]; [14]
  growth: 0.342 ± 0.017

## C[C@]12CCC(=O)C=C1C=C[C@@H]1[C@@H]2CC[C@@]2(C)[C@H]1CC[C@@]2(O)CCC(=O)O [Canrenoic acid potassium salt]
[1]
  growth: 0.227 ± 0.01
E. coli TESEC Mtb Alr [2]; [4]
  growth: 0.275 ± 0.025
E. coli TESEC Mtb Alr [2]; [5]
  growth: 0.237 ± 0.019
E. coli TESEC Mtb Alr [2]; [6]
  growth: 0.16 ± 0.0057
E. coli TESEC Mtb Alr [2]; [7]
  growth: 0.163 ± 0.0033
E. coli TESEC Mtb Alr [2]; [8]
  growth: 0.15 ± 0.0017
E. coli TESEC Mtb Asd; [9]
  growth: 0.214 ± 0.052
E. coli TESEC Mtb Asd; [10]
  growth: 0.341 ± 0.03
E. coli TESEC Mtb DapB; [11]
  growth: 0.196 ± 0.012
E. coli TESEC Mtb DapB; [12]
  growth: 0.211 ± 0.031
E. coli TESEC Mtb Alr [3]; [13]
  growth: 0.407 ± 0.0047
E. coli TESEC Mtb Alr [3]; [14]
  growth: 0.264 ± 0.011

## CCCN1C[C@H](CSC)C[C@@H]2c3cccc4[nH]cc(c34)C[C@H]21 [Pergolide mesylate]
[1]
  growth: 0.2 ± 0.0044
E. coli TESEC Mtb Alr [2]; [4]
  growth: 0.254 ± 0.014
E. coli TESEC Mtb Alr [2]; [5]
  growth: 0.252 ± 0.0036
E. coli TESEC Mtb Alr [2]; [6]
  growth: 0.185 ± 0.0061
E. coli TESEC Mtb Alr [2]; [7]
  growth: 0.161 ± 0.0045
E. coli TESEC Mtb Alr [2]; [8]
  growth: 0.156 ± 0.0071
E. coli TESEC Mtb Asd; [9]
  growth: 0.314 ± 0.05
E. coli TESEC Mtb Asd; [10]
  growth: 0.425 ± 0.015
E. coli TESEC Mtb DapB; [11]
  growth: 0.2 ± 0.027
E. coli TESEC Mtb DapB; [12]
  growth: 0.234 ± 0.049
E. coli TESEC Mtb Alr [3]; [13]
  growth: 0.426 ± 0.018
E. coli TESEC Mtb Alr [3]; [14]
  growth: 0.345 ± 0.019

## CN(C)[C@@H]1C(=O)C(C(N)=O)=C(O)[C@@]2(O)C(=O)C3=C(O)c4c(O)cccc4[C@@](C)(O)[C@H]3C[C@@H]12 [Tetracycline hydrochloride]
[1]
  growth: 0.0422 ± 0.00046
E. coli TESEC Mtb Alr [2]; [4]
  growth: 0.0426 ± 0.0035
E. coli TESEC Mtb Alr [2]; [5]
  growth: 0.04053 ± 0.00032
E. coli TESEC Mtb Alr [2]; [6]
  growth: 0.0418 ± 0.0011
E. coli TESEC Mtb Alr [2]; [7]
  growth: 0.04083 ± 0.00025
E. coli TESEC Mtb Alr [2]; [8]
  growth: 0.0422 ± 0.00068
E. coli TESEC Mtb Asd; [9]
  growth: 0.0539 ± 0.0012
E. coli TESEC Mtb Asd; [10]
  growth: 0.0592 ± 0.0072
E. coli TESEC Mtb DapB; [11]
  growth: 0.0495 ± 0.0014
E. coli TESEC Mtb DapB; [12]
  growth: 0.0516 ± 0.0028
E. coli TESEC Mtb Alr [3]; [13]
  growth: 0.0567 ± 0.0019
E. coli TESEC Mtb Alr [3]; [14]
  growth: 0.0604 ± 0.0025

## C[C@]12CCC(=O)C=C1CC[C@@H]1[C@@H]2C(=O)C[C@]2(C)C(=O)CC[C@@H]12 [Adrenosterone]
[1]
  growth: 0.212 ± 0.0061
E. coli TESEC Mtb Alr [2]; [4]
  growth: 0.273 ± 0.015
E. coli TESEC Mtb Alr [2]; [5]
  growth: 0.245 ± 0.0058
E. coli TESEC Mtb Alr [2]; [6]
  growth: 0.163 ± 0.0036
E. coli TESEC Mtb Alr [2]; [7]
  growth: 0.131 ± 0.011
E. coli TESEC Mtb Alr [2]; [8]
  growth: 0.123 ± 0.0015
E. coli TESEC Mtb Asd; [9]
  growth: 0.256 ± 0.03
E. coli TESEC Mtb Asd; [10]
  growth: 0.445 ± 0.023
E. coli TESEC Mtb DapB; [11]
  growth: 0.202 ± 0.007
E. coli TESEC Mtb DapB; [12]
  growth: 0.225 ± 0.032
E. coli TESEC Mtb Alr [3]; [13]
  growth: 0.406 ± 0.014
E. coli TESEC Mtb Alr [3]; [14]
  growth: 0.2946 ± 0.0019

## O=c1[nH]c2ccccc2n1C1CCN(CCCC(c2ccc(F)cc2)c2ccc(F)cc2)CC1 [Pimozide]
[1]
  growth: 0.164 ± 0.013
E. coli TESEC Mtb Alr [2]; [4]
  growth: 0.243 ± 0.0073
E. coli TESEC Mtb Alr [2]; [5]
  growth: 0.2629 ± 0.0026
E. coli TESEC Mtb Alr [2]; [6]
  growth: 0.226 ± 0.045
E. coli TESEC Mtb Alr [2]; [7]
  growth: 0.106 ± 0.0046
E. coli TESEC Mtb Alr [2]; [8]
  growth: 0.142 ± 0.004
E. coli TESEC Mtb Asd; [9]
  growth: 0.209 ± 0.024
E. coli TESEC Mtb Asd; [10]
  growth: 0.396 ± 0.015
E. coli TESEC Mtb DapB; [11]
  growth: 0.186 ± 0.015
E. coli TESEC Mtb DapB; [12]
  growth: 0.227 ± 0.035
E. coli TESEC Mtb Alr [3]; [13]
  growth: 0.417 ± 0.0074
E. coli TESEC Mtb Alr [3]; [14]
  growth: 0.307 ± 0.034
